Compound activity as filed in PubChem.
Shown are actives, neighbours in structure and some others; about 2.8% of the full set was active somewhere.
TROY NFkB inh: inhibitors of TROY-driven NF-kB signaling, primary screen, Q293 LMP1-TROYcd cells, NF-kB luciferase, uHTS. Q293 LMP1-TROYcd NF-kB luciferase reporter, 4 h. inhibition, % at 10 µM. 360,000 tested, 0.98% active. AID 1347056, 2019;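 active = compounds whose plate-normalised and pattern-corrected inhibition of the luciferase reporter signal at the single screening dose is 50% or more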
PAX8 reporter: inhibitors of PAX8-driven TPO luciferase reporter, primary screen, RMG-I cells, single concentration | SteadyGlo, 24 h | inhibition, % at 12.6 µM | 360,000 tested, 1.2% active | AID 652154, 2013;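 active = mean replicate inhibition at least 60% with every replicate also reaching 60%; inconclusive = only one of the two criteria is met; inactive = mean below 60% and not all replicates reaching 60%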;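 also: luciferase light reporting Pax8 driven TPO promoter activity; plate controls were median of neutral control wells for no effect and mitoxantrone controls for full effect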
TWEAK-Fn14 inh: inhibitors of TWEAK-Fn14 signaling, primary screen, luciferase reporter cells, uHTS. TWEAK-stimulated Fn14 reporter cells, luciferase luminescence, 8 h. inhibition, % at 10 µM. 360,000 tested, 2% active. AID 1159606, 2016; in the data active = inhibition above about 50%
LGR2 inh: inhibitors of bursicon-induced LGR2 CRE-luciferase signal, primary screen, cell-based, HEK293, CRE-luciferase reporter, bursicon stimulation; AID 720647, 2013; bursicon-stimulated, 4 h; 380,000 tested, 0.35% active; inhibition, % at 9.99 µM;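 active = drop in luminescence signal, shown as inhibition above about 50% in the replicate tests, limit read from the data, passing the limit was not always enough; inconclusive = probably only some replicates passing the limit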;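 also: agonist challenge used bursicon conditioned medium at about half maximal strength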
EWS-Fli block: EWS/Fli-driven NR0B1 reporter inhibitors, primary screen, A673 cells, NR0B1 luciferase, luminescence, MLPCN library; inhibition, % at 12.6 µM; AID 651661, 2012; viability-normalised; 350,000 tested, 0.67% active;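 active = mean inhibition of at least 50% after viability correction, with every replicate also passing that limit; inconclusive = mean reaches 50% but only one of two replicates passes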;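 also: firefly luciferase signal divided by Alamar Blue viability fluorescence both relative to DMSO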
DNA binding: DNA binders by acridine orange displacement, dose response, counter-screen for EWS/Fli inhibitor project, biochemical, fluorescence polarization, cherry-pick. AC35, µM (doses to about 68 µM), inactives show at the highest dose activity change, negative = DNA binding. salmon sperm DNA acridine orange fluorescence polarization. 640 tested, 2% active. shares compounds with EWS-Fli block;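 active = fitted curve reaches a 35% signal fall AC35 below twice the sample's top valid tested dose, actives reach about 48 µM in these data; inactive = the rest, including activity in the rising direction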;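 also: lower polarization ratio signals compound binding to DNA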
Numbers without * were called inactive; ? = inconclusive; nt = no result shown; ! = repeats disagree.

SMILES | TROY NFkB inh | PAX8 reporter | TWEAK-Fn14 inh | LGR2 inh | EWS-Fli block | DNA binding
CCCCN=C(NNc1ccc(Br)cc1)C(=O)OCC | 13 | -2 | -18 | 11 | 79* | -9%
Cc1cc(C(=O)Nc2ccc3c(c2)C(=O)N(C)[C@@H]2CC[C@H](CC(=O)N[C@H](C)c4ccccc4)O[C@H]2CO3)no1 | nt | 41 | nt | 6 | 58* | -7%
N#C[C@H]1N[C@H](CO)[C@H]1c1ccc(C#Cc2ccccc2F)cc1 | nt | -30 | nt | 24 | 53* | 4%
COCC#Cc1cnc2c(c1)C(=O)N([C@@H](C)CO)C[C@H](C)[C@H](CN(C)C(=O)Nc1cc(F)ccc1F)O2 | nt | -28 | nt | -6 | -3 | nt
N#C[C@@H]1[C@H](c2ccc(C#Cc3ccccc3F)cc2)[C@@H](CO)N1C(=O)c1cccnc1 | nt | 47 | nt | 41 | 74* | 7%
O=C(Cc1ccncc1)NCC[C@@H]1CC[C@@H](NC(=O)Nc2ccc(F)cc2)[C@H](CO)O1 | nt | -3 | nt | 9 | -14 | nt
Cc1ccc(S(=O)(=O)Nc2ccc3c(c2)C(=O)N([C@H](C)CO)C[C@H](C)[C@@H](CN(C)C(=O)Nc2ccc(C(F)(F)F)cc2)OCCCC[C@@H](C)O3)cc1 | nt | -3 | nt | -5 | 0 | nt
CC(=O)c1ccc(N=C2C(=O)Nc3ccccc32)cc1 | -13 | 6 | 12 | -3 | 54* | -9%
COC(=O)C[C@@H]1CC[C@@H]2[C@H](COc3ccc(NC(=O)c4cc(C)on4)cc3C(=O)N2C)O1 | nt | 24 | nt | 10 | 60* | -15%
CN(C)C(=O)c1ccc(-c2ccccc2[C@H]2[C@H](C#N)N(C(=O)C3CCC3)[C@H]2CO)cc1 | nt | -19 | nt | -3 | -9 | nt
CC(C)(C)c1ccc(Cn2c(=O)cnc3ccccc32)cc1 | 81* | 27 | 92* | 60* | 78* | -13%
O=C1c2ccc3c4c(ccc(c24)C(=O)N1c1cccc(O)c1)C(=O)N(c1cccc(O)c1)C3=O | -3 | 30 | -11 | -3 | 60* | -8%
Cc1ccc(Cl)cc1NC(=O)Cn1cc(C(F)(F)F)cc(Cl)c1=O | 0 | 9 | -4 | 12 | 76* | 4%
COC(=O)C[C@H]1CC[C@H]2[C@H](COc3ccc(NC(=O)Nc4ccc(C#N)cc4)cc3C(=O)N2C)O1 | nt | 4 | nt | -2 | 42 | nt
COC(=O)C[C@H]1CC[C@@H](NC(=O)Nc2ccc(C(F)(F)F)cc2)[C@H](CO)O1 | nt | 4 | nt | 1 | 69* | -17%
Cc1noc(C)c1NC(=O)Nc1ccc2c(c1)CC(=O)N([C@@H](C)CO)C[C@@H](C)[C@@H](CN(C)CC1CC1)O2 | nt | -26 | nt | -5 | 4 | nt
O=c1ccc2ccccc2c2ccccc12 | 52* | 88* | 94* | 3 | 63* | -12%
Nc1ccc(Oc2ccccc2-c2ccccc2)cc1 | 68* | 23 | 82* | nt | 63* | -4%
O=C(Nc1ccc(F)cc1)N1CCCCN2[C@@H](CO)[C@H](c3ccc(C4=CCCCC4)cc3)[C@@H]2C1 | nt | 54 | nt | -5 | 52* | 0%
COc1cc(/C=C/C(=O)CC(=O)/C=C/c2ccc(O)c(OC)c2)ccc1O | 5 | 26 | 29 | nt | 73* | 40µM*
O=C(O)c1ccc(N/N=C/c2ccc(OC(=O)c3cccc(Cl)c3)cc2)cc1 | 53* | 86* | -1 | 80* | 64* | 4%
CN(Cc1cnc2nc(N)nc(N)c2n1)c1ccc(C(=O)N[C@@H](CCC(=O)O)C(=O)O)cc1 | 0 | 48 | 2 | -4 | 64* | -3%
COc1ccc(CN(C)C[C@H]2OCCCC[C@@H](C)Oc3ccc(NC(=O)NC4CCCCC4)cc3C(=O)N([C@@H](C)CO)C[C@@H]2C)cc1 | nt | nt | nt | 4 | -4 | nt
COc1ccc2c(c1)c(C(C)=O)c(C)n2-c1ccc(C(C)=O)cc1 | 27 | -128 | 15 | 5 | -12 | nt
C[C@H](CO)N1C[C@H](C)[C@@H](CN(C)C(=O)NC2CCCCC2)OCCCC[C@H](C)Oc2ccc(NC(=O)Nc3ccc(C(F)(F)F)cc3)cc2C1=O | nt | 49 | nt | 14 | 21 | nt
Cc1c(Cl)cccc1NC(=O)CCC(=O)N/N=C/c1ccc[nH]1 | 1 | -8 | -12 | 10 | 58* | -13%
